Shown are actives, neighbours in structure and some others; about 2.9% of the full set was active somewhere.
D3 antag – antagonists of human D3 dopamine receptor; P35462; D3R cells, DiscoveRx beta-arrestin luminescence, antagonist mode; hits give low values; max response, negative = inhibition, %; 360,000 tested, 2.5% active; AID 652054; in the data active = max response below about -50%; inconclusive = no clear call, values can overlap the other calls; also: % is scaled to controls: 0 for no effect and ±100 for the full control effect
Target sequence (P35462 whole entry, looked up): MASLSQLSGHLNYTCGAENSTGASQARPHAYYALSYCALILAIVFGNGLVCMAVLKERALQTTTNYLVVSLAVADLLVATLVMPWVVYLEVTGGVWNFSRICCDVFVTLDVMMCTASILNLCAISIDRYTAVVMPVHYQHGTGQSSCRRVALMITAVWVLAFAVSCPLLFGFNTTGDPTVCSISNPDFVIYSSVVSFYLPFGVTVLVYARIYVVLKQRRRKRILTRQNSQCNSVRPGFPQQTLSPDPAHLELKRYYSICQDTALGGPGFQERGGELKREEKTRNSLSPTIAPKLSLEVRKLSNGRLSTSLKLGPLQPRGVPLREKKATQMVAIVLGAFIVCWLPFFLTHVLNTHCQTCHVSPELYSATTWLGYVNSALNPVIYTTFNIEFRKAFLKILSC
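Cells plated overnight at 1500 cells/well, then exposed to library compounds with dopamine controls for 90 minutes at 37 degrees C. DiscoveRx reagent added for 30–60 minutes at room temperature; luminescence read, quantitative HTS format.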
a7 integrin act – activators of alpha7 integrin expression for muscular dystrophy. AID 624291. Potency, µM (doses to about 38.3 µM), for inactives: at the top dose activation, actives largely listed as activators. 350,000 tested, 0.064% active. alpha7betagal myoblasts, beta-gal FDG fluorescence, 48 h; active = well fitted activation curve with a large enough effect; inconclusive = small, poorly fitted or top-dose-only effect; inactive = no such curve, though single readings can be large or run the other way;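 also: potency is read from the fitted curve at half-maximal effect; 100% = response of the positive control SU9516; nearly all actives have a fitted effect of over 60% in size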
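Alpha7betagal+/- myoblasts (passage 13) were plated 16-24 hr, then exposed to compounds (1:260 dilution of DMSO stock) for 48 hours at 37C. After MPER lysis, β-galactosidase reporter activity was read as FDG fluorescence (ex 480/em 540) after 30 minutes.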
D3 ag – D3 dopamine receptor (human) agonism; P35462; D3R DiscoveRx beta-arrestin cells, luminescence, 90 min; max activation, %; 410,000 tested, 0.58% active; in the data active = max activation above about 30%; also: 0% is about no effect
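Agonist mode: compounds and dopamine controls were applied to plated cells for 90 min at 37 degrees C after an overnight attachment at 1500 cells/well. Luminescent read-out followed 30 - 60 minutes at room temperature with DiscoveRx detection reagent.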
* = called active by the depositor; ? = inconclusive; nt = no result given; ! = not active in a repeat.

SMILES	D3 antag	a7 integrin act	D3 ag
COc1ccc(-c2csc(C(C#N)=C(O)CSc3nccn3C)n2)cc1OC	-5	28%	-16
CO/N=C(/C(=O)N[C@@H]1C(=O)N2C(C(=O)O)=C(COC(N)=O)CS[C@H]12)c1ccco1	nt	nt	-2
O=C(O)c1cc2cccc(S(=O)(=O)N3CCOCC3)c2cc1O	-54*	-6%	12
O=C(Nc1nc2ccc(F)cc2s1)c1nc(S(=O)(=O)Cc2ccccc2)ncc1Cl	nt	nt	-15
CC(=O)n1cc([C@H]2C=C(C(=O)NCc3ccccc3)O[C@@H](OCc3ccc(CO)cc3)C2)c2ccccc21	25	-19%	5
O=C(C1CCCN(S(=O)(=O)c2cccc3nonc23)C1)N1CCN(c2ccccc2Cl)CC1 (stereo not given)	-9	-34%	5
O=C(Cn1c(SCC(=O)N2CCc3ccccc32)nc2ccccc21)NC1CCCC1	-76*	0%	-21
O=C(CCCn1c(=O)[nH]c2ccccc2c1=O)Nc1ccc(F)cc1	9	8%	-1
CCOC(=O)c1c(C)n(C)c2ccc(OCC(O)CN(CC)CC)cc12 (stereo not given)	-54*	-17%	-9
Cc1cc2cc(CN(CCN(C)C)C(=S)NCc3ccco3)c(=O)[nH]c2cc1C	-27	-61%	-11
Cc1ccc(OCCN2C(=O)c3ccccc3C2=O)c([N+](=O)[O-])c1	-69*	6%	-17
COc1ccc(NC(=S)N(CCC(C)C)C2CCN(C(C)=O)CC2)cc1	3	24%	-1
O=S1(=O)C=C[C@@H](CO)N1Cc1ccc(Br)cc1	1	nt	5
O=C(NCCCN1CCN(c2ccccc2F)CC1)C1CCN(S(=O)(=O)c2cccs2)CC1	?	-10%	0
Oc1ccc(-c2nc3ncccn3c2Nc2ccc3c(c2)OCO3)cc1	-55*	-36%	-1
Cc1cc(C)c(C2C(C#N)=C(N)Oc3n[nH]c(C)c32)cc1CN1CCOCC1 (stereo not given)	-60*	-31%	-64
Cc1ccc(C(=O)N/C(=C\c2ccc(Cl)cc2)C(=O)NCCN2CCOCC2)cc1	10	2%	-6
O=C(CCc1ccccc1)NC(=S)Nc1cc(C(F)(F)F)ccc1N1CCOCC1	-10	-49%	-26
OCCNCc1ccc(-c2ccccc2)cc1	-22	-26%	-4
Cc1ccc(NS(=O)(=O)N2CCOCC2)c(C)c1	-8	2%	-4
CCOc1ccc(N2CC(C(=O)NCCC3=CCCCC3)CC2=O)cc1 (stereo not given)	-12	-8%	-10
O=C(Cn1cc(C(=O)c2ccco2)c2ccccc21)Nc1ccc(Br)cc1	nt	nt	-16
COC(=O)c1[nH]c2cccc(OC)c2c1NC(=O)CCN1CCSCC1	-21	-7%	1
O=C(Nc1ccc2oc(-c3ccncc3)nc2c1)c1c(F)c(F)c(F)c(F)c1F	-66*	24%	-16
O=C(CN1C(=O)CSc2ccc(S(=O)(=O)N3CCOCC3)cc21)NCCCN1CCOCC1	-6	6%	-15
SMILES	D3 antag	a7 integrin act	D3 ag
CCCc1cnc2c(c1SCC(=O)Nc1ccccc1F)c(=O)n(C)c(=O)n2C	nt	nt	1
CCOC(=O)c1ccc(NC(=O)CSc2nc(C)c(Cc3ccccc3)c(=O)[nH]2)cc1	nt	nt	2
CC(C)CC(=O)N(c1ccc(F)cc1)C1C=CS(=O)(=O)C1 (stereo not given)	-10	12%	3
NNc1nc(Nc2ccccc2)nc(Nc2ccccc2)n1	-52*	-14%	-24
O=c1[nH]c(=O)n(Cc2ccccc2)c2c1C(C(F)(F)F)(C(F)(F)F)N=C(c1ccco1)N2	32	25%	1
COc1ccc(CN2CCN(Cc3ccc(C(F)(F)F)cc3)CC2)c(OC)c1	-15	-67%	-23
COc1ccccc1/C=C\C=N\n1c(-c2ccc(Cl)cc2)n[nH]c1=S	-51*	-13%	-19
O=S(=O)(c1ccc(F)cc1)N1CCN(CC(O)COCc2cccs2)CC1 (stereo not given)	-28	-6%	0
COc1cccc(-c2cccc3c2NC(=O)C3(C)Cc2cccc(F)c2)c1 (stereo not given)	-70*	nt	-11
CCCCc1ccc(CC2S/C(=C(\C#N)C(=O)N3CCOCC3)N(c3ccccc3)C2=O)cc1 (stereo not given)	9	-13%	4
CCN(CCC(=O)Nc1ccc(Br)c(C)c1)Cc1ccccc1	-82*	-7%	-16
O=C(N/N=C(\c1ccccc1)c1ccccn1)c1ccccc1Cl	?	-60%	-4
O=C(COC(=O)CCc1ccc(S(=O)(=O)N2CCOCC2)cc1)NC1CCCC1	-20	?	-1
Cc1cc2oc(=O)cc(CN3CCCCC3C)c2cc1Cl (stereo not given)	-1	-19%	-5
CC[C@@H](C)[C@H](NC(=O)Cc1c(C)c2c(cc(C)c3c(C)coc32)oc1=O)C(=O)O	-25	5%	-3
CCN1CCN(c2nc(Nc3ccc(OC)cc3)nc(N)c2[N+](=O)[O-])CC1	-54*	?	-27
COC(C[C@@H]1O[C@@H]1[C@@H](O)[C@H](C)OCc1ccccc1)OC	0	4%	1
CCCCn1c(N)c(N(CCOC)C(=O)CCCc2nc3ccccc3s2)c(=O)[nH]c1=O	?	27%	-6
Fc1ccc(Nc2nc(NCc3ccccc3)nc3ccsc23)cc1	9	nt	3
CC1=C(C(=O)Nc2ccccc2)C(c2ccc(C(C)C)cc2)N2C(=O)CSC2=N1 (stereo not given)	-51*	1%	5
CC1=C(CCN2CCN(C3CCCC3)C(CCO)C2)C(C)(C)CCC1 (stereo not given)	-12	-47%	-23
Cc1oc(-c2ccc(Cl)cc2)[n+]([O-])c1C	-67*	9%	-2
CCN1CCCC(OC(=O)C(c2ccccc2)c2ccccc2)C1 (stereo not given)	-53*	nt	-83
O=[N+]([O-])c1cc2c(cc1/C=N/n1c(-c3ccccn3)n[nH]c1=S)OCO2	-50*	-27%	-3
CS(=O)(=O)c1sc(C#N)c2c1C(=O)CC(c1ccccc1)C2 (stereo not given)	-132*	?	-19
SMILES	D3 antag	a7 integrin act	D3 ag
CCC(=O)NC1=C(NC(C)c2ccccc2)C(=O)c2ccccc2C1=O (stereo not given)	-16	9%	1
CCOc1cc2[nH]c(=O)n(CCCCC(=O)N3CCN(c4ccccc4)CC3)c(=O)c2cc1OCC	nt	nt	6
CCN(CC)CCOc1ccccc1OC	-9	-9%	-31
CC(CCc1ccc(O)cc1)NC1c2ccccc2-c2ccccc21 (stereo not given)	6	-29%	-6
CCC(=O)N1N=C(c2ccc(C)o2)CC1c1ccc(OC)cc1 (stereo not given)	-3	23%	-19
CN(C(=O)CN1C(=O)S/C(=C\c2ccc(Cl)cc2)C1=O)C1CCS(=O)(=O)C1 (stereo not given)	0	3%	-3
CCN(CC)c1ccc2nc3c(=O)n(C)c(=O)n(C)c3nc2c1	nt	nt	-2
COc1ccc(CC(N)c2csc(NC(=O)c3cccs3)n2)cc1 (stereo not given)	0	nt	-9
COc1cccc(N2CCN(Cc3ccsc3)CC2)c1	-71*	2%	-10
Cc1ccc(/C=C/C(=O)c2cc(Br)ccc2OC(=O)c2ccco2)cc1	-28	-24%	-7
CN(C(=O)c1ccc(NC(=O)Cc2ccc(NC(=O)C3CCN(C(=O)C4CCC4)CC3)cc2)cc1)C1CC1	7	0%	12

Bioassay records (PubChem BioAssay)
